Laboratory results from PubChem BioAssay (Tox21).
Values joined by “and” are separate entries in the source; they are usually repeats but may differ in a detail not shown here. Equal values may be shown once. Records with an inconclusive call do not appear. Entries that show only a call come without a potency. A structure can be active in one record and inactive in another. Active and inactive are the calls of the source. Calls come from the whole dose curve; as a rule, active = well fitted curve in the direction sought with a large enough effect in the repeat runs; inconclusive = weak or mixed curves; inactive = no such curve, though single readings can be large; an effect the other way counts as inactive or inconclusive.

What was measured:
[1] = Caspase-3/7 induction in HepG2 cells by small molecules, qHTS assay (AID 1346978); note: nearly all actives have a fitted effect of over 15% in size
Summary of the method: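 Wild-type HepG2 cells, 2,000/well, settled 5 hr at 37 C and 5% CO2, then compound-treated for 17 hr; caspase-3/7 activity read by luminescent Caspase-Glo 3/7 after 30 min at room temperature.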

[2] = Caspase-3/7 induction in CHO-K1 cells by small molecules, qHTS cell viability counter screen (AID 1346979); note: nearly all actives have a fitted effect of over 35% in size; note: potency is the fitted concentration of half-maximal effect
Summary of the method: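 In the same wells as the caspase read, viability of compound-treated wild-type CHO-K1 cells was assessed using CellTiter-Fluor, added after 16hr at 37C and measured by fluorescence following 1hr further incubation.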

[3] = Caspase-3/7 induction in CHO-K1 cells by small molecules, qHTS assay (AID 1346980); note: nearly all actives have a fitted effect of over 15% in size
Summary of the method: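 Wild-type CHO-K1 cells exposed to compounds for 17hr at 37 C, 5% CO2. Caspase-3/7 activity then measured by Caspase-Glo 3/7 luminescence after 30min at room temperature.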

[4] = Caspase-3/7 induction in HepG2 cells by small molecules, qHTS cell viability counter screen (AID 1346981); note: nearly all actives have a fitted effect of over 30% in size; note: potency is the fitted concentration of half-maximal effect
Summary of the method: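 CellTiter-Fluor fluorescence measured viability in the same wells used for Caspase-Glo 3/7. HepG2 (wild type) at 2,000 cells/well were pre-incubated 5 hr, dosed, and given reagent at 16 hr, with 1 hr further at 37C.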

[5] = molecular target: Nuclear receptor subfamily 1 group I member 2 (Homo sapiens) (UniProt O75469); experiment: Human pregnane X receptor (PXR) small molecule agonists, qHTS assay (AID 1346982); note: nearly all actives have a fitted effect of over 35% in size; note: potency is the fitted concentration of half-maximal effect
Summary of the method: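 Agonist mode: luminescence from ONE-Glo after 24 h compound exposure at 37C in HepG2 cells carrying hPXR-responsive CYP3A4 luciferase, plated in charcoal-stripped serum medium 5 h beforehand.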

[6] = molecular target: Nuclear receptor subfamily 1 group I member 2 (Rattus norvegicus) (UniProt Q9R1A7); experiment: Rat pregnane X receptor (rPXR) activation by small molecules, qHTS assay (AID 1346983); conditions: rPXR luciferase reporter cells, One-Glo luminescence, 24 h; max activation: stronger effect = higher value; note: nearly all actives have a fitted effect of over 20% in size
Summary of the method: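 Cell-based rPXR activation assay: rPXR cells, 2,000 per well, rested 5hr at 37 C, then exposed to compounds in DMSO for 24 hr at 37 C. Luciferase activity read by One-Glo luminescence after 30 min at room temperature.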

[7] = molecular target: Nuclear receptor subfamily 1 group I member 2 (Homo sapiens) (UniProt O75469); experiment: CYP3A4 induction through human pregnane X receptor (PXR) by small molecules, qHTS assay (AID 1346984); note: nearly all actives have a fitted effect of over 40% in size
Summary of the method: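 Read-out is luminescence after One-Glo addition, following a 3 hr, 37C incubation with Luciferin-IPA CYP3A4 substrate (3uM final). Before that, compounds were on DPX-2 cells (HepG2 co-transfected with PXR element plus CYP3A4-promoter luciferase) for 24 hr at 37C.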

[8] = molecular target: Cytochrome P450 2D6 (Homo sapiens) (UniProt P10635); experiment: Cytochrome P450 Family 2 Subfamily D Member 6 (CYP2D6) small molecule antagonists: luciferase reporter qHTS assay (AID 1671196); note: nearly all actives have a fitted effect of over 50% in size; note: potency is the fitted concentration of half-maximal effect
Summary of the method: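 CYP2D6 activity was followed as luminescence from its luciferin product after a 1 h NADPH-driven reaction at room temperature. Enzyme-substrate mix and compound were pre-incubated for 10 min, and the signal was read 20 min after adding detection reagent.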

[9] = molecular target: Cytochrome P450 2C19 (Homo sapiens) (UniProt P33261); experiment: Cytochrome P450 Family 2 Subfamily C Member 19 (CYP2C19) small molecule antagonists: luciferase reporter qHTS assay (AID 1671197); note: nearly all actives have a fitted effect of over 65% in size; note: potency is the fitted concentration of half-maximal effect
Summary of the method: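 Quantitative high-throughput screen of the Tox21 library using CYP2C19 with proluciferin substrate. Reaction: NADPH regeneration, 37C, 1 h, after 10 min compound preincubation at room temperature. Readout: luminescence.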

[10] = molecular target: Cytochrome P450 2C9 (Homo sapiens) (UniProt P11712); experiment: Cytochrome P450 Family 2 Subfamily C Member 9 (CYP2C9) small molecule antagonists: luciferase reporter qHTS assay (AID 1671198); note: nearly all actives have a fitted effect of over 50% in size; note: potency is the fitted concentration of half-maximal effect
Summary of the method: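 P450-Glo proluciferin substrate with CYP2C9 enzyme; 10 min RT preincubation, then NADPH regeneration 1 h at 37C; luciferin detection reagent 20 min RT, luminescence in relative luminescence units.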

[11] = molecular target: Cytochrome P450 1A2 (Homo sapiens) (UniProt P05177); experiment: Cytochrome P450 Family 1 Subfamily A Member 2 (CYP1A2) small molecule antagonists: luciferase reporter qHTS assay (AID 1671199); note: nearly all actives have a fitted effect of over 50% in size; note: potency is the fitted concentration of half-maximal effect
Summary of the method: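 Luminescence from luciferin formed by CYP1A2 from a proluciferin substrate, read 20 min after detection reagent. Compound was pre-incubated 10 min with enzyme-substrate, and reaction started with NADPH regeneration solution for 1 h at room temperature; furafylline control.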

[12] = molecular target: Voltage-gated inwardly rectifying potassium channel KCNH2 (Homo sapiens) (UniProt Q12809); experiment: Human Ether-a-go-go-Related Gene (hERG) channel small molecule antagonists: fluorescence cell-based qHTS assay (AID 1671200);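 note: hERG-expressing U2OS cells given a thallium stimulus after FluxOR II dye loading; series mostly up to about 77 µM; nearly all actives have a fitted effect of over 50% in size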
Summary of the method: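 Quantitative HTS in hERG-U2OS cells: thallium entry through the channel reports activity, read as continuous 480/540 nm fluorescence over 2 min after stimulus addition.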

[13] = molecular target: Cytochrome P450 3A4 (Homo sapiens) (UniProt P08684); experiment: Cytochrome P450 Family 3 Subfamily A Member 4 (CYP3A4) small molecule antagonists: luciferase reporter qHTS assay (AID 1671201)
Summary of the method: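 Inhibition of CYP3A4 is measured as loss of light: the enzyme converts a proluciferin substrate to luciferin, detected luminescently. Reaction ran 1 h at room temperature with NADPH regeneration after a 10 min compound preincubation.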

Chain of Cytochrome P450 3A4 (Homo sapiens) (P08684 whole entry, looked up): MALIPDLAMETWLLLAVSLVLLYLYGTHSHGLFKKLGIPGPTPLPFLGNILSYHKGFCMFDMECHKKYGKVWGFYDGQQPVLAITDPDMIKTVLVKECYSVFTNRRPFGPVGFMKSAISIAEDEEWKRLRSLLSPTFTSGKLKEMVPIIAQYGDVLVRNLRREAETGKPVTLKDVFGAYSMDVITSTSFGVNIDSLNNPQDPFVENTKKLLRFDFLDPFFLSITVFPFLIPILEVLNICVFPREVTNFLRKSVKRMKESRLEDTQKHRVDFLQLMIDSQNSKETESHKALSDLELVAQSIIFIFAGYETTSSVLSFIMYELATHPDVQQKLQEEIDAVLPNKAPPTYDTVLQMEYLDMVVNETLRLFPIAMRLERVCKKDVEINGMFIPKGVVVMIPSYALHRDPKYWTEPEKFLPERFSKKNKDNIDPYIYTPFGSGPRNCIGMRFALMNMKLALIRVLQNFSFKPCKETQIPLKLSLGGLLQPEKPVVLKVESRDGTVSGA
Chain of Cytochrome P450 2C19 (Homo sapiens) (P33261 whole entry, looked up): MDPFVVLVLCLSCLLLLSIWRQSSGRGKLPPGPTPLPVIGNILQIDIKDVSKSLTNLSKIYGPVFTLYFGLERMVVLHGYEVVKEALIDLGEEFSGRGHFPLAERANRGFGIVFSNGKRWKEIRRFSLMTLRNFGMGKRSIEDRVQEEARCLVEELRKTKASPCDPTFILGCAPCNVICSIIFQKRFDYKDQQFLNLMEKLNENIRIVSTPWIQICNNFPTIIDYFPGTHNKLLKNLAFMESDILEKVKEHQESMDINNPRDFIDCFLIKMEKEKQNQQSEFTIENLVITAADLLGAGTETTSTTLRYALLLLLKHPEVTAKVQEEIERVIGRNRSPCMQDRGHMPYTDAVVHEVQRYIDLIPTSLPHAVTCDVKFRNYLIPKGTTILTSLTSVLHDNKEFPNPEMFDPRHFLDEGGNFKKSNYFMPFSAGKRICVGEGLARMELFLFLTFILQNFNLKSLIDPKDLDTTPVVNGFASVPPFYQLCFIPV
Chain of Cytochrome P450 1A2 (Homo sapiens) (P05177 whole entry, looked up): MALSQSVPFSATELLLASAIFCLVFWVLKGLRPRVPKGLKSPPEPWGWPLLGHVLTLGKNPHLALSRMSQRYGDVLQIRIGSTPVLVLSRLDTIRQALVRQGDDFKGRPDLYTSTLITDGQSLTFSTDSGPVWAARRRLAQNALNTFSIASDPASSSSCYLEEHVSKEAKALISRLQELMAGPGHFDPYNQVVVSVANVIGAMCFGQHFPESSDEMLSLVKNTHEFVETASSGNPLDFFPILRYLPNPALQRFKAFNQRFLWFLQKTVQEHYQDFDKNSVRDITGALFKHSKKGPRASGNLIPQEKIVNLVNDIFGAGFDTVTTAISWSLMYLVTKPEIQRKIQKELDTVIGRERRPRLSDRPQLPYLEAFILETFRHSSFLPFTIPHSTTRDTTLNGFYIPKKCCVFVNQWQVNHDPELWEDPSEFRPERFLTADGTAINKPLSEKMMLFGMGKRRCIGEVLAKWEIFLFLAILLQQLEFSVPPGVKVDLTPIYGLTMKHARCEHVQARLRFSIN
Chain of Nuclear receptor subfamily 1 group I member 2 (Homo sapiens) (O75469 whole entry, looked up): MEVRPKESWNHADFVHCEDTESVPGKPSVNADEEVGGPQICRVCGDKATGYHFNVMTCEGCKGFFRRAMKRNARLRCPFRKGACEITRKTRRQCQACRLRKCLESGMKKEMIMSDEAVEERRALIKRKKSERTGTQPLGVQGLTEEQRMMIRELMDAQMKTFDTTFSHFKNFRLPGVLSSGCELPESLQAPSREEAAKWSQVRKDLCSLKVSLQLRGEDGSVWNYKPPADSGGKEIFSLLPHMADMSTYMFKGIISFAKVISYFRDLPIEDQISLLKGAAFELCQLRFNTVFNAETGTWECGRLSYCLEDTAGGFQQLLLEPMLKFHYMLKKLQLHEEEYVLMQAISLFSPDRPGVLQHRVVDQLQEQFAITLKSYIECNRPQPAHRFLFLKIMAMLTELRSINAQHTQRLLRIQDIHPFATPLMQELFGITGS
Chain of Voltage-gated inwardly rectifying potassium channel KCNH2 (Homo sapiens) (Q12809 whole entry, looked up): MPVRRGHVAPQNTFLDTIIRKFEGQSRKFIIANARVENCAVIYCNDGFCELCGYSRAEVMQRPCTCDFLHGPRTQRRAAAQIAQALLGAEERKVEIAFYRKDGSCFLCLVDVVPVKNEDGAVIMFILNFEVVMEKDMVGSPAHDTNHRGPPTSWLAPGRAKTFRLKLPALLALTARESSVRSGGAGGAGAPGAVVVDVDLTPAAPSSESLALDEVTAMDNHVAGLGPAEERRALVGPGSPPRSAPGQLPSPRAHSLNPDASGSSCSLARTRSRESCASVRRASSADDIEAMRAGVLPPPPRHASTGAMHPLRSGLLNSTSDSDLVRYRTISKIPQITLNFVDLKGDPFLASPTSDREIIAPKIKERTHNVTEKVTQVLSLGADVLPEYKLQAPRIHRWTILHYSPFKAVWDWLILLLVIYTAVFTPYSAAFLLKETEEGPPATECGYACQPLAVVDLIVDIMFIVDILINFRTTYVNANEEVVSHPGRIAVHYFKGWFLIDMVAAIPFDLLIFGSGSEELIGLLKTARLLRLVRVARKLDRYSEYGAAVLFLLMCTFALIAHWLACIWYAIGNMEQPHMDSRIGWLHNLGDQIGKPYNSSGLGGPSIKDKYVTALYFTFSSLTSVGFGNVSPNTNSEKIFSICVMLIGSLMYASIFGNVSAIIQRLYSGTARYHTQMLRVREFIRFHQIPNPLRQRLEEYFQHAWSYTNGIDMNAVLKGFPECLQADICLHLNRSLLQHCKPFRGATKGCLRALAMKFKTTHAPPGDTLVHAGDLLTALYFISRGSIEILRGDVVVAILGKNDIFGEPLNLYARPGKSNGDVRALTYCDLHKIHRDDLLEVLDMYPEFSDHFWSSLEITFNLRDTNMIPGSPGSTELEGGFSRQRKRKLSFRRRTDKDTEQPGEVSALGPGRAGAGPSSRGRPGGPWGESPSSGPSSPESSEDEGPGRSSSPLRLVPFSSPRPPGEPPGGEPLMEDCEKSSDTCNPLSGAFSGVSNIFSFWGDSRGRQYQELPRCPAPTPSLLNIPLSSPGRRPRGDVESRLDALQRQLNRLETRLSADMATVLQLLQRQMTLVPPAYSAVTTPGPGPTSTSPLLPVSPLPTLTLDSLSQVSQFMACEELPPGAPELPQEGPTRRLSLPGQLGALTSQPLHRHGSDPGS
Chain of Nuclear receptor subfamily 1 group I member 2 (Rattus norvegicus) (Q9R1A7 whole entry, looked up): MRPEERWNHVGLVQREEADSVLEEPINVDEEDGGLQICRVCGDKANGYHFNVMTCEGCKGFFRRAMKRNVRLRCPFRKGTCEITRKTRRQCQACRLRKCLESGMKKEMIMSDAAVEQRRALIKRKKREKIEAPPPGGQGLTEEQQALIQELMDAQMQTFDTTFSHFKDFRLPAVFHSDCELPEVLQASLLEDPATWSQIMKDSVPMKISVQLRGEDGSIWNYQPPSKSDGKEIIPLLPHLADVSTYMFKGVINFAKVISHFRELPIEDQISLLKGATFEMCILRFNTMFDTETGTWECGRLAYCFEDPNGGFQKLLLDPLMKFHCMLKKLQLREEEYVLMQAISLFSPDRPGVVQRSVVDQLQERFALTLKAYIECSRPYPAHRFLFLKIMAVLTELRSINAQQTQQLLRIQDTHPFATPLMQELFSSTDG
Chain of Cytochrome P450 2C9 (Homo sapiens) (P11712 whole entry, looked up): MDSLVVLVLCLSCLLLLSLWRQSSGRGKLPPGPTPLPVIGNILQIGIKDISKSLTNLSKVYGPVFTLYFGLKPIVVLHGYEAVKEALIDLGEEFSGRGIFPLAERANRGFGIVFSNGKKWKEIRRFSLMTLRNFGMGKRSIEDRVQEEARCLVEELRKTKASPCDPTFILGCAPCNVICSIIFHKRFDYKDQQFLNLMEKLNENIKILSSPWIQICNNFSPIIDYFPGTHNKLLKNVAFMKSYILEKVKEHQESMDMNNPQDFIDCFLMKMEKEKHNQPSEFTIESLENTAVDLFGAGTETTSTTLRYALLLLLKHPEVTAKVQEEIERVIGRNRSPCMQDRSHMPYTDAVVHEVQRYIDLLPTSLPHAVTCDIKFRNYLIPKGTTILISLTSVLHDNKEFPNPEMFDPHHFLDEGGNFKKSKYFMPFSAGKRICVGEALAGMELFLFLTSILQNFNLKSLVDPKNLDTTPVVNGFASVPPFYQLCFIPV
Chain of Cytochrome P450 2D6 (Homo sapiens) (P10635 whole entry, looked up): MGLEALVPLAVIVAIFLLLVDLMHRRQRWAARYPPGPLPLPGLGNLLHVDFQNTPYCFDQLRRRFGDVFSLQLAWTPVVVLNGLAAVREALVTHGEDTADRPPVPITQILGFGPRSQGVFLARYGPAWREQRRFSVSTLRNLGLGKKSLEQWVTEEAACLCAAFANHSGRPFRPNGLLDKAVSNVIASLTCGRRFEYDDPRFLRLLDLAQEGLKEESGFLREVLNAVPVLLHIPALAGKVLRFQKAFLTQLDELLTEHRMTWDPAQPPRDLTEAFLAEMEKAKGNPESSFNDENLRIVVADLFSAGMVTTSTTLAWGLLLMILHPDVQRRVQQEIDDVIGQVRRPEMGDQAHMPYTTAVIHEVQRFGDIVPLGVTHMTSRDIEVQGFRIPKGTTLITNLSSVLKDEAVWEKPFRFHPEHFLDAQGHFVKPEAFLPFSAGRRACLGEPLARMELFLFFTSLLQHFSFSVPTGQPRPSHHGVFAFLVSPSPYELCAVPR

Row | SMILES | Potency [1] | Potency [2] | Potency [3] | Potency [4] | Potency [5] | max activation [6] | Potency [7] | Potency [8] | Potency [9] | Potency [10] | Potency [11] | Potency [12] | Potency [13]
1 | Cc1cn([C@H]2C=C[C@@H](CO)O2)c(=O)[nH]c1=O | inactive | inactive | inactive | inactive | inactive | -2.07% (inactive) | inactive | inactive | inactive | inactive | inactive | inactive | inactive
2 | C=C(C)C(=O)OCC(C)O (stereo not drawn) | inactive | inactive | inactive | inactive | inactive | – | – | inactive | inactive | inactive | inactive | inactive | inactive
3 | CCCCOC(=O)c1ccc(O)cc1 | inactive | 31 µM (active) and inactive | inactive | inactive | 69.4 µM (active) and inactive | – | – | inactive | 28.6 µM (active) and 35.6 µM (active) and 15.5 µM (active) | 32.1 µM (active) and 28.3 µM (active) and 17.4 µM (active) | 4.54 µM (active) and 6.33 µM (active) and 4.36 µM (active) | inactive | inactive
4 | O=C1OC2(c3ccccc31)c1cc(Br)c(O)c(Br)c1Oc1c2cc(Br)c(O)c1Br | inactive | 6.2 µM (active) and 22.3 µM (active) and 11.9 µM (active) | inactive | 6.2 µM (active) and 19.9 µM (active) and 10.6 µM (active) | inactive | -7.26% (inactive) | inactive | inactive | 20.3 µM (active) and inactive | 5.1 µM (active) and 9.19 µM (active) and 7.76 µM (active) | 29.1 µM (active) | inactive | inactive
5 | CS(=O)(=O)OCCCCOS(C)(=O)=O | inactive | inactive | inactive | inactive | inactive | -4.1% (inactive) | inactive | 35.7 µM (active) | 56.6 µM (active) and inactive | inactive | inactive | inactive | inactive
6 | C=CCc1ccc(O)c(OC)c1 | inactive | inactive | inactive | inactive | inactive | -1.79% (inactive) | inactive | 9.97 µM (active) and inactive | 39.7 µM (active) and 56.4 µM (active) and inactive | – | 31.5 µM (active) and 39.9 µM (active) | inactive | inactive
7 | CC(=O)CCC(=O)O | inactive | inactive | inactive | inactive | inactive | -1.2% (inactive) | inactive | inactive | inactive | inactive | inactive | inactive | –
8 | CCCCC(CC)C(=O)O (stereo not drawn) | inactive | inactive | inactive | inactive | inactive | – | – | inactive | inactive | inactive and 71 µM (active) | inactive | inactive | inactive
9 | Cc1c(C(=O)O)c(O)cc2c1C(=O)c1c(O)c([C@@H]3O[C@H](CO)[C@@H](O)[C@H](O)[C@H]3O)c(O)c(O)c1C2=O | inactive | 33.5 µM (active) and 27.3 µM (active) and 23.7 µM (active) | inactive | 18.9 µM (active) and 15.4 µM (active) and 26.6 µM (active) | inactive | -3.66% (inactive) | inactive | 31 µM (active) and 39.9 µM (active) | 39 µM (active) | 34.7 µM (active) and 39.9 µM (active) | 34.7 µM (active) and 39.9 µM (active) and inactive | inactive | inactive
10 | CCOC(N)=O | inactive | inactive | inactive | inactive | inactive | -2.09% (inactive) | inactive | inactive | 60 µM (active) and inactive | inactive | inactive | inactive | inactive
11 | O=C1c2c(O)cccc2Cc2cccc(O)c21 | inactive | inactive | inactive | inactive | inactive | -3.04% (inactive) | inactive | inactive | inactive | inactive | inactive | inactive | inactive
12 | O=S1(=O)OC(c2ccc(O)cc2)(c2ccc(O)cc2)c2ccccc21 | inactive | 30.6 µM (active) and 13.3 µM (active) | inactive | 34.4 µM (active) and 48.6 µM (active) and 15 µM (active) | inactive | 1.08% (inactive) | inactive | inactive | inactive and 50.2 µM (active) | 3.17 µM (active) and 3.56 µM (active) and 2.45 µM (active) | 25.2 µM (active) and 39.9 µM (active) | inactive | inactive
